Pf growth 96h – P. falciparum growth inhibition at 96 hours. P. falciparum luciferase reporter growth, 96 h. Potency, µM (highest dose often 28.7 µM), without a hit: top-dose activity change, negative = inhibition, hits mostly inhibitors. 6.9% of 320,000 active. AID 504834; active means well fitted inhibition curve with a large enough effect; inconclusive means small, poorly fitted or top-dose-only effect, or another doubt; inactive means no such curve, though single readings can be large or run the other way; further: on the % scale 0 is the no-effect control and ±100 the full control effect
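Parasite growth measured via integrated firefly luciferase reporter in P. falciparum. Infected erythrocytes at 2% hematocrit, 0.05% parasitemia final were treated 96 hours at 37 C under 5% CO2, and luminescence was read.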
SARS PLP yeast – SARS-CoV PLP inhibition in yeast; S. cerevisiae expressing SARS-CoV PLpro, growth rescue; Potency, µM (highest dose often 32.9 µM), inactives show at the highest dose activity, positive = growth rescue, most hits filed as activators; 0.19% of 330,000 active; further: 0% is about no effect; nearly all actives have a fitted effect of over 55% in size
Pf growth 48h – P. falciparum growth inhibition at 48 hours (one generation) | 5.9% of 310,000 active | Potency, µM (top dose mostly 28.7 µM), inactives show top-dose activity change, negative = inhibition, hits mostly inhibitors | AID 504832 | P. falciparum luciferase growth in erythrocytes, 48 h; active means well fitted inhibition curve with a large enough effect; inconclusive means small, poorly fitted or top-dose-only effect, or another doubt; inactive means no such curve, though single readings can be large or run the other way; further: on the % scale 0 is the no-effect control and ±100 the full control effect
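Parasite viability was followed by luminescence of a genomically integrated firefly luciferase. Cultures held 0.1% parasitemia at 2% hematocrit (final), incubated under 5% CO2 at 37 C.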
NS1 inh – inhibitors of influenza NS1 protein function; Potency, µM (doses to about 46.1 µM), inactives show top-dose activity, positive = more growth; 0.4% of 270,000 active; AID 2326; further: actives are rising curves; nearly all actives have a fitted effect of over 50% in size
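In this qHTS, NS1 from influenza A is expressed in budding yeast, where it slows growth. Cells are switched from glucose to 2% galactose medium (pH 6.0, -URA), treated with compound, and growth recovery is read at OD600.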
* hit, by the source's call. This is a sample that favours compounds with a hit; in the whole collection about 10% have one here. Unless noted, the call rests on the fitted dose curve. Potency means the concentration at half of the fitted maximal effect.

Cc1sc2nc(-c3cccnc3)nc(Cl)c2c1-c1ccccc1 was read as Pf growth 96h inconclusive, SARS PLP yeast -16.7%, Pf growth 48h 8.28µM* and NS1 inh -29.2%.
Screening O=C(Nc1nc2ccccc2[nH]1)c1ccccc1F returned Pf growth 96h 10.4µM*, SARS PLP yeast -31.6%, Pf growth 48h inconclusive and NS1 inh -14.9%.
Cc1ccc(CNC(=S)Nc2ccc(NS(=O)(=O)c3ccc(C)cc3)cc2)cc1 was read as Pf growth 96h 10.4µM*, SARS PLP yeast -5.0%, Pf growth 48h -21.2% and NS1 inh 16.1%.
Cc1ccccc1-c1cc(C(=O)N/N=C/c2cccnc2)c2ccccc2n1 was read as Pf growth 96h -15.1%, SARS PLP yeast 3.3%, Pf growth 48h 10.4µM* and NS1 inh -8.3%.
For CC(C)c1nnc(NC(=O)c2cccc(NC(=O)C(F)(F)F)c2)s1 the results were Pf growth 96h 48.5%, SARS PLP yeast 2.0% and Pf growth 48h 362.5%.
`COc1ccc(C2C3C(=O)N(Cc4ccccc4)C(=O)C3ON2c2ccccc2)c(OC)c1OC` (stereo not drawn) gave Pf growth 96h inconclusive, SARS PLP yeast -3.9%, Pf growth 48h inconclusive and NS1 inh 23.8%.
Screening O=C1/C(=C/c2ccccn2)SC(=S)N1Cc1ccccc1 returned Pf growth 96h 1.8%, SARS PLP yeast 0.5%, Pf growth 48h 9.1% and NS1 inh 5.7%.
For N#C/C(=C/c1cn(-c2ccccc2)nc1-c1cccc(OCc2ccccc2)c1)C(=O)NCCCn1ccnc1 the results were Pf growth 96h 2.08µM*, SARS PLP yeast -21.1%, Pf growth 48h 4.65µM* and NS1 inh inconclusive.
Screening CCC(=O)N1CCc2cc(Br)cc(S(=O)(=O)NCCN3CCCC3)c21 returned Pf growth 96h 28.4%, SARS PLP yeast 9.4% and NS1 inh 3.6%.
Screening Cc1ccccc1N1C(=O)NC(=O)/C(=C/c2ccc(N3CCOCC3)o2)C1=O returned Pf growth 96h -6.2%, SARS PLP yeast 0.2%, Pf growth 48h 1.9% and NS1 inh 3.1%.
Screening C#CCOCCOCCOCCNc1nc(N2CCN(C(=O)Cn3cc(CC(C)O)nn3)CC2)nc(N2CCN(C(=O)[C@H]([C@@H](C)CC)n3cc(CCCN=C(N)N)nn3)CC2)n1 (stereo partly drawn) returned Pf growth 96h 4.65µM*, SARS PLP yeast -10.1%, Pf growth 48h -20.1% and NS1 inh -8.6%.
Screening COc1cc(/C=N/NC(=O)c2cc(-c3ccccc3)sc2N)cc(OC)c1OC returned Pf growth 96h inconclusive, SARS PLP yeast 1.2%, Pf growth 48h inconclusive and NS1 inh 5.4%.
`Cc1cccc(/C=c2\s/c(=C\C(=O)C(C)(C)C)[nH]c2=O)c1` gave Pf growth 96h 2.08µM*, SARS PLP yeast -23.1%, Pf growth 48h inconclusive and NS1 inh -76.5%.
`O=C(Nc1ccc(Cl)cc1)OC1CN2CCC1CC2` (stereo not drawn) gave Pf growth 96h 35.9%, SARS PLP yeast 0.2%, Pf growth 48h 46.8% and NS1 inh -3.0%.
Screening CCC1CCCCN1CCCNC(=O)CCC(=O)N1CCOc2ccccc21 (stereo not drawn) returned Pf growth 96h -23.1%, SARS PLP yeast -1.8%, Pf growth 48h 16.1% and NS1 inh 2.3%.
COc1cccc(CNC23CC4CC(CC(C4)C2)C3)c1OCc1ccccc1 was read as Pf growth 96h -14.5%, SARS PLP yeast -0.6%, Pf growth 48h 10.4µM* and NS1 inh -9.3%.
Screening O=C(CNS(=O)(=O)c1ccccc1)NCC(=O)N1CCCCC1 returned Pf growth 96h 0.0%, Pf growth 48h 46.5% and NS1 inh -1.9%.
COc1cc2nc(Nc3ccc(C)c(Cl)c3)nc(N)c2cc1OC was read as Pf growth 96h 41.3%, SARS PLP yeast -10.0%, Pf growth 48h 0.586µM* and NS1 inh -3.4%.
For CCOc1ccccc1C(=O)OCC(=O)NCCNC(=O)COC(=O)c1ccccc1OCC the results were Pf growth 96h inconclusive, SARS PLP yeast 0.7%, Pf growth 48h -14.0% and NS1 inh -2.3%.
`CC(C)C[C@H](NC(=O)c1nc[nH]c1C(=O)NCC(=O)OCc1ccccc1)C(=O)OCc1ccccc1` gave Pf growth 96h inconclusive, SARS PLP yeast 3.3%, Pf growth 48h 4.65µM* and NS1 inh inconclusive.
For COc1ccc(-n2cc(-c3ccc(Cl)cc3)[nH]c2=S)cc1 the results were Pf growth 96h inconclusive, SARS PLP yeast 0.9%, Pf growth 48h inconclusive and NS1 inh 3.5%.
`COCC(=O)N(CCc1ccc(OC)cc1)Cc1nc2ccccc2c(=O)[nH]1` gave Pf growth 96h -15.7%, SARS PLP yeast 1.2%, Pf growth 48h inconclusive and NS1 inh 0.0%.
Screening Cc1ccccc1C(=O)N1CCc2cc(-c3csc(NC(=O)CN4CCCC4)n3)ccc21 returned Pf growth 96h -4.7%, SARS PLP yeast -1.6%, Pf growth 48h 4.15µM* and NS1 inh 5.0%.
For Cc1ccccc1NS(=O)(=O)c1ccc(C(=O)N2CCCC(C(F)(F)F)C2)cc1 (stereo not drawn) the results were Pf growth 96h 10.4%, SARS PLP yeast 3.2% and Pf growth 48h inconclusive.
`COc1cc(/C=C2/C(=O)NC(=O)N(c3ccc(C)cc3)C2=O)cc(OC)c1OC` gave Pf growth 96h 3.1%, SARS PLP yeast 1.7%, Pf growth 48h 1.8% and NS1 inh 4.2%.
`Cc1ccc(S(=O)(=O)Nc2ccc(-c3ccc4nncn4n3)cc2)cc1` gave Pf growth 96h inconclusive, SARS PLP yeast -1.5% and Pf growth 48h 5.2%.
Screening CCOC(=O)Nc1ccc2c(CN3CCN(S(=O)(=O)c4ccc(C(C)C)cc4)CC3)cc(=O)oc2c1 returned Pf growth 96h 10.4µM*, SARS PLP yeast 2.7% and Pf growth 48h inconclusive.
Screening COc1cc(NC(=O)CNc2ccc(Cl)c(S(=O)(=O)N3CCOCC3)c2)cc(OC)c1 returned Pf growth 96h inconclusive, SARS PLP yeast -0.9% and Pf growth 48h 5.22µM*.
`CC(C)(N)CO[C@H]1C[C@H]2CC[C@@]1(C)C2(C)C` gave NS1 inh -1.7%.
For Nc1c2c(nc3ccn(Cc4ccccc4)c(=O)c13)CCC2 the results were Pf growth 96h 2.94µM*, SARS PLP yeast -19.5% and NS1 inh -57.9%.
For Cc1nc(C(C)NC(=O)CCc2nnc(Cc3c[nH]c4ccccc34)o2)cs1 (stereo not drawn) the results were Pf growth 96h 4.65µM*, SARS PLP yeast 0.3%, Pf growth 48h -24.1% and NS1 inh 0.9%.
For CCOc1ccc(/C=N/NC(=O)CN2CCCCCCC2)cc1 the results were Pf growth 96h inconclusive, SARS PLP yeast -4.9% and Pf growth 48h -8.6%.
`CS(=O)(=O)N1CCN(c2ccc(C(=O)N3CCOCC3)cc2[N+](=O)[O-])CC1` gave Pf growth 96h 29.9%, SARS PLP yeast -1.4%, Pf growth 48h -0.6% and NS1 inh 3.7%.
For Cc1cc(NC(=O)c2cc(-c3ccccc3Cl)nc3ccccc23)no1 the results were Pf growth 96h inconclusive, SARS PLP yeast -9.0%, Pf growth 48h 13.1µM* and NS1 inh -40.4%.
For COc1ccc(-c2cc(C)no2)cc1S(=O)(=O)N1CCCN(Cc2ccccc2Cl)C1 the results were Pf growth 96h 11.7µM*, SARS PLP yeast 5.8%, Pf growth 48h inconclusive and NS1 inh -14.2%.

Assay outcomes as filed in PubChem BioAssay.
